In PubChem BioAssay AID1063 (University of Pittsburgh Molecular Library Screening Center, 2008):
Hit rate of the full screen: of about 200,000 compounds, about 18,000 (9%) were called active. The sample holds actives, similar compounds and a random draw of the others, so the mix is not that of the screen. Unmarked numbers belong to inactive results. Rule as the data show it: active = inhibition above about 50%; inactive = the rest.

experiment: antileishmanial activity against promastigotes – primary screen (AID 1063); conditions: Leishmania major promastigotes, resazurin fluorescence viability; at 10 µM; stronger effect = higher value;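 also: promastigotes grown with compound for 44 hours at 28 °C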

Compound	inhibition
COc1ccc(-c2nn3c(-c4ccccc4)nnc3s2)cc1OC	3.79%
CCOC(=O)C1(CCOc2ccccc2)CCN(C(=O)c2cncs2)CC1	6.07%
CN(C)C(=O)CSc1n[nH]c(-c2ccco2)n1	-3.34%
COc1ccc(/C=C(\NC(=O)c2ccc(OC)c(OC)c2)C(=O)NCCc2c[nH]c3ccccc23)cc1	16%
O=C(Nc1ccccc1F)c1ccccc1-c1ccccc1	-3.5%
COc1ccc(CCN(C)CCN2C(=O)c3ccccc3C2=O)cc1OC	-2.69%
c1cnc(NC2C3CC4CC(C3)CC2C4)nc1 (stereo not given)	27.5%
CC(=O)NCCn1c(SCC(=O)Nc2ccc(C)cc2)nc2ccccc2c1=O	0.63%
CCOC(=O)c1ccc(NC2Nc3cc(C)nn3S2)cc1 (stereo not given)	1.08%
COC(=O)c1ccc(C2C(Oc3ccccc3C)C(=O)N2CCc2ccc(OC)c(OC)c2)cc1 (stereo not given)	5.32%
CCC(C)NCCOCCOc1ccc(Br)cc1C (stereo not given)	99% (active)
O=C(NN=C1CCC(=NNC(=O)c2cccnc2)CC1)c1cccnc1	-9.82%
CCN(CC)S(=O)(=O)c1cccc(-c2n[nH]c(=S)n2/N=C/c2ccc(C(=O)OC)cc2)c1	27.8%
Nc1nc(NCCCN2CCOCC2)nc(Nc2ccccc2)c1[N+](=O)[O-]	47.8%
Cc1cc(C)cc(C(=O)NCC(=O)OCC(=O)N2CCCCC2)c1	-9.27%
COc1ccc(CCNc2cc(C)nc3c(-c4ccc(Cl)cc4)c(C)nn23)cc1OC	76.3% (active)
CCc1nnc(NC(=O)CCN(c2ccc(C)cc2)S(=O)(=O)c2ccccc2)s1	71.3% (active)
COc1ccc(S(=O)(=O)N(C)C)cc1NC(=O)CSc1ncccn1	6.96%
O=C(Nc1ccc2c(c1)OCCO2)C(c1ccc(F)cc1)N1CCCCC1 (stereo not given)	58.5% (active)
O=C(c1cccc(C(=O)N2CCN(c3ccc(F)cc3)CC2)c1)N1CCN(c2ccc(F)cc2)CC1	-10.6%
c1csc(-c2nnc(COc3ccc4c(c3)OCO4)o2)c1	5.84%
O=C(CCN1C(=O)/C(=C/c2cccs2)SC1=S)NNC(=O)c1cccc(O)c1	-5.28%
CC(C)(C)c1cnnn1-c1ccc([N+](=O)[O-])cc1	-0.24%
Cc1ccc(S(=O)(=O)Cn2nnnc2CN2CCN(Cc3ccc4c(c3)OCO4)CC2)cc1	93.4% (active)

Compound	inhibition
Cc1ccc(N2NC(=O)/C(=C/C=C/c3ccco3)C2=O)cc1C	15.2%
C/C(=N\NC(=O)CSc1nc2ccccc2c(=O)n1-c1ccccc1C)c1cccs1	91% (active)
Cc1cc(C(C)(C)C)cc(C)c1N	3.48%
CCCCCC1CCC(c2nnc(SCC(C)=O)o2)CC1 (stereo not given)	-9.46%
CN(C)c1ccc(Nc2c3c4c(cccc4n(C)c2=O)C(=O)c2ccccc2-3)cc1	59% (active)
CN1CCN(c2ccc(S(=O)(=O)N3CCCCC3)cc2NC(=O)Cc2ccccc2F)CC1	67.6% (active)
S=c1[nH]nc(/C=C/c2ccccc2)o1	-11.6%
Cn1c(=O)c2c(ncn2CCc2ccccc2)n(C)c1=O	-0.5%
CC(C)NC(=S)Nc1cccc2cnccc12	-1.24%
CC(=O)Nc1ccc(NC(=O)COc2ccc(S(=O)(=O)NC(C)c3ccccc3)cc2)cc1 (stereo not given)	-0.2%
CC(C)(C)c1nc(NCC2CCCO2)c2nnn(Cc3ccccc3)c2n1 (stereo not given)	2.46%
C/C(=N\NC(=O)c1cccnc1)c1ccc(-n2ccnc2)cc1	-1.06%
Cc1ccc(NN=C2C(=O)OC(C)(C)OC2=O)c(C)c1	-4.89%
Cc1ccc2c(Cl)c(C(=O)NCCCn3ccnc3)sc2c1	99.3% (active)
CC(C)CC(=O)NC(=S)NNC(=O)c1cccc([N+](=O)[O-])c1	7%
CCN(CC)S(=O)(=O)c1ccc(NC(=O)c2cccnc2Cl)c(NC(=O)c2cccnc2Cl)c1	-1.01%
CCC(C(=O)OCCN(CC)CC)c1ccccc1 (stereo not given)	-7.09%
Cc1cccc(-n2cnc(C(=O)NNC(=S)Nc3ccccc3)c2)n1	87% (active)
CCOC(=O)N1CCC(=NNC(N)=O)CC1	-11.1%
COC(=O)c1ccc(/C=N/OCC(=O)Nc2cc(F)ccc2F)cc1	6.63%
COc1cc([N+](=O)[O-])ccc1NC(=S)N1CCN(c2ccccn2)CC1	-4.39%
CC(CO)NCC12CC3CC(CC(C3)C1)C2 (stereo not given)	7.47%
CSc1ncccc1C(=O)Nc1nc2ccc(F)cc2s1	28.5%
Nc1ccc(C(=O)NCc2ccccc2)cc1	-6.94%

Compound	inhibition
C/C(N)=C(/C#N)C(=O)COC(=O)c1cc(-c2ccccc2)nc2ccc(Br)cc12	-4.87%
O=c1cc(CN2CCN(S(=O)(=O)/C=C/c3ccccc3)CC2)c2ccc(O)cc2o1	67.8% (active)
COc1cccc(-n2c(=O)c3c(C)c(C(=O)N(C)C)sc3n(CC(=O)NCCc3ccc(OC)c(OC)c3)c2=O)c1	2.17%
CCOC(=O)c1ccc(NC(=S)Nc2cc(C)cc(C)n2)cc1	5.79%
CCN1CCN(C(=O)C2(NC(=O)Nc3cccc(F)c3)CCCCC2)CC1	29.9%
Cc1c(Br)cc(C(=O)N2CCCCCC2)c(C)c1C	79% (active)
CC1COc2ccccc2N1C(=O)c1cccnc1Cl (stereo not given)	-4%
CCn1c(COc2ccccc2)nnc1SCC(=O)Nc1ccc2c(c1)OCCO2	-3.59%
C[C@@H](C(=O)N1CCNCC1)n1cc(CCC(=O)O)nn1	-3.38%
COc1ccc(CC(NC(C)=O)C(=O)NC2CCN(C(=O)C3CC3)CC2)cc1OC (stereo not given)	-1.59%
CCC(C)c1ccc(NC(=S)NCc2ccccn2)cc1 (stereo not given)	-0.38%
CCOC(=O)C1CCCN(C(=O)c2cccc(S(=O)(=O)N3CCOCC3)c2)C1 (stereo not given)	-6.48%
CC(NC(=O)COC(=O)c1ccc2c(c1)OCO2)c1ccccc1 (stereo not given)	-3.45%
CCOC(=O)C1=C(CN2CCCCCC2)NC(=O)NC1c1cccc([N+](=O)[O-])c1 (stereo not given)	10.7%
Cc1nnc(SCC(=O)N2CCN(c3ccccc3)CC2)n1-c1ccccc1	5.01%
O=C(CSc1cccc2cccnc12)N/N=C/c1cccnc1	101% (active)
O=C(NCCN1CCOCC1)[C@H](Cc1ccccc1)N1C(=O)c2ccccc2C1=O	-3.08%
O=C(Nc1nc2ccc(S(=O)(=O)N3CCCC3)cc2s1)C1CCCO1 (stereo not given)	2.48%
Nc1nnnn1CC(=O)N/N=C/c1ccc(-c2cccc(Cl)c2)o1	-9.69%
Cc1nc(CN2CCN(C(=O)CCc3nnc(Cc4c[nH]c5ccccc45)o3)CC2)cs1	0.41%
O=C(NCc1nnc(SCC(=O)N2CCCc3ccccc32)o1)c1ccccc1F	-5.95%
COc1ccc(-c2nc3ccccc3n2CCC(C)C)cc1OC	66.8% (active)
S=C(NCC1COc2ccccc2O1)Nc1ccc(Br)cc1 (stereo not given)	-3.43%
CCOC(=O)C1CCN(C(=O)/C=C/c2cc(OC)c(OC)c(OC)c2)CC1	55% (active)

Compound	inhibition
COc1ccc(NC(C(=O)Nc2cccc(C(C)=O)c2)c2ccccc2)cc1 (stereo not given)	94.4% (active)
Fc1ccc(Cn2nnnc2C(c2cccs2)N2CCCCCC2)cc1 (stereo not given)	5.18%
CCOC(=O)c1ccc(NC(=O)CSc2ncccn2)cc1	0.48%
O=C(O)c1ccccc1-c1ccccc1C(=O)Nc1nccs1	-1.78%
CCOc1ccccc1C(=O)NCCCn1ccnc1	0.51%
NS(=O)(=O)c1ccc(NC(=S)Nc2ccc(Br)c(Cl)c2)cc1	10.7%
Cc1ccsc1/C=N/n1c(=S)[nH]nc(C)c1=O	99% (active)
CO/N=C/c1cn(-c2ccc(Cl)cc2)nn1	-1.77%
CCOC(=O)C1=C(C)NC(=O)NC1c1ccccc1 (stereo not given)	-1.3%
Cc1cccc(N(C(=O)c2ccc(CN3CCOCC3)o2)C(C(=O)NC2CCCCC2)c2ccc(F)cc2)c1 (stereo not given)	-5.01%
CCOC(=O)CNC(=O)N1c2ccccc2Sc2ccccc21	3.23%
CC(C)CCN1CCN(Cc2ccc(C(F)(F)F)cc2)CC1CCO (stereo not given)	87.1% (active)
N#Cc1c(NC(=O)C2CCCO2)sc2c1CCCCC2 (stereo not given)	0.81%
CCC(C)(C)NC(=O)C(c1cccc(OC)c1OC)N(CC(C)C)C(=O)CCC(=O)Nc1cc(C)on1 (stereo not given)	9.34%
CC(C)NC(=O)c1ccc(Cl)cc1Cl	-4.71%
Cc1onc(-c2ccccc2Cl)c1C(=O)NCCn1ccc2ccccc21	5.91%
COc1cc(/C=N\NC(=O)CNC(=O)c2cccc([N+](=O)[O-])c2)ccc1O	8.51%
COCCN(C(=O)CCC(=O)Nc1nccs1)C(C(=O)NC(C)(C)C)c1ccc(Cl)cc1 (stereo not given)	-1.47%
COc1ccc(N2CCN(c3ccc([N+](=O)[O-])nc3)CC2)cc1	-3.36%
Cc1cccc(C(=O)Nc2nnc(Cc3c[nH]c4ccccc34)s2)c1	19.2%
Cc1cccc(OCC(O)CN2CCN(CCN3C(=O)c4cccc5cccc(c45)C3=O)CC2)c1C (stereo not given)	99.9% (active)
COc1cc2c(cc1OC)C(Nc1ccc(S(N)(=O)=O)cc1)=NC(C)(C)C2	-2.7%
CNC(=O)NC(=O)C(OC(=O)c1cccc(S(=O)(=O)N2CCCCC2)c1)c1ccccc1 (stereo not given)	63.2% (active)
